High-throughput results from PubChem.
GalR3 antagonist: antagonists of human GalR3. O60755. HEK293 GalR3-CNG cAMP membrane potential fluorescence; galR3 body fused to GalR1 C-terminus. inhibition, % at 3 µM. 360,000 compounds, 0.44% hits. AID 651719;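 active means inhibition above the screen-wide average plus 3 SD, cut at about 13% in these data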;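 further: forskolin and galanin both at EC90 stimulate the cells; cAMP rise reported by CNG channel membrane potential dye signal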
SRC2 inh: inhibits human steroid receptor coactivator 2 | Q15596 | HEK293 GAL4-SRC2 luciferase reporter, luminescence | inhibition, % at 9 µM | 370,000 compounds, 0.17% hits | AID 651957;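 active means inhibition above the mean inhibition of all tested compounds plus 3 SD, set per campaign, cut at about 52% in these data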
NR2F2 inh: inhibitors of human COUP-TFII (NR2F2). P24468. HEK293T NGFI-A luciferase reporter, luminescence. inhibition, % at 8.6 µM. 370,000 compounds, 0.7% hits. AID 686940;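 active means inhibition above a per-plate cutoff, mean inhibition of test wells between control levels plus 3 SD, cut at about 38% in these data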;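 further: cells cotransfected with COUP-TFII expression vector driving the NGFI-A reporter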
LRH-1 inv ag: NR5A2 inverse agonism in reporter assay. O00482. HEK293T StAR-luciferase reporter, LRH-1 transfected, 24 h. inhibition, % at 3.6 µM. 360,000 compounds, 0.13% hits. AID 602396;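 active means inhibition above the mean inhibition of all tested compounds plus 3 SD, cut at about 73% in these data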
SRC3 inh: human NCOA3 inhibition. inhibition, % at 3.6 µM. HEK293 GAL4-SRC3 luciferase reporter, luminescence. Q9Y6Q9. AID 588352. 360,000 compounds, 0.17% hits;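 active means inhibition above a per-campaign cutoff, the mean of all compounds plus 3 SD, cut at about 60% in these data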;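 further: higher means less SRC3-driven luciferase light from the GAL4 reporter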
SRC1 inh: inhibits human SRC1 coactivator | inhibition, % at 3.6 µM | HEK293 GAL4-SRC1 luciferase reporter, luminescence | 360,000 compounds, 0.12% hits;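 active means inhibition above the campaign mean plus 3 SD, with each screening campaign given its own cutoff, cut at about 60% in these data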
VP16 Luc counter: VP16 inhibition counter-screen for COUP-TFII; HEK293 Gal4-VP16 luciferase reporter, luminescence; inhibition, % at 8.5 µM; AID 687007; 2,500 compounds, 25% hits; shares compounds with NR2F2 inh; in the data active means inhibition above about 13%
NR2F2 inh conf: COUP-TFII (NR2F2) inhibition, confirmation assay. shares compounds with NR2F2 inh. HEK293 NGFI-A luciferase reporter, luminescence. inhibition, % at 8.5 µM. 2,500 compounds, 45% hits. AID 687008;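 active means mean inhibition over three repeats above a set limit taken from the earlier primary screen, cut at about 38% in these data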
Of the large screens only hits and unclear results are named; the others gave an inactive call (follow-up assays come after a bar, where shown); ! = repeats disagree. Compounds with a hit are over-represented: about 1.1% of the library has one in this group of screens.

Cc1nnc(NC(=O)CSc2ncnc3c2cnn3-c2ccccc2C)s1	none
CCCc1ccc(-c2ccc(/C=C/C(=O)O)cc2)nc1	SRC2 inh 88.3, NR2F2 inh 98.1, LRH-1 inv ag 78.4, SRC3 inh 64.9, SRC1 inh 71.0 | VP16 Luc counter 91.1 | NR2F2 inh conf 102.2
Cc1ccc(-c2cn(-c3ccccc3)c3[n+]2CCCS3)cc1	NR2F2 inh 54.6 | VP16 Luc counter inactive | NR2F2 inh conf 39.0!
Cc1ccc(S(=O)(=O)Nc2nnc(CC(C)(C)C)s2)cc1	none
COc1cc(OC)cc(C(=O)N[C@H](C(=O)Nc2ccc(F)cc2F)C(C)C)c1	none
O=C1/C(=C/c2cccnc2)CCc2c1[nH]c1ccccc21	none
CC(=O)Oc1ccccc1C(=O)C=Cc1cccc([N+](=O)[O-])c1	GalR3 antagonist 27.6, NR2F2 inh 46.8 | VP16 Luc counter inactive | NR2F2 inh conf inactive
COc1cccc(C(C)(O)c2nc(-c3ccccc3)cs2)c1 (stereo not drawn)	none
CCc1nc2c(OCc3ccccc3C)cccn2c1N(C)C(=O)C(C)C	none
Cc1cc(N2CCN(C(=O)Oc3ccc(-c4ccccc4)cn3)CC2)c2ccccc2n1	NR2F2 inh 86.9 (no result: GalR3 antagonist, LRH-1 inv ag, SRC3 inh, SRC1 inh) | VP16 Luc counter inactive | NR2F2 inh conf 38.2
Cc1c(/C(O)=C2\C(=O)C(=O)N(CCCN(C)C)C2c2ccco2)cnn1-c1ccccc1 (stereo not drawn)	NR2F2 inh 49.1 | VP16 Luc counter inactive | NR2F2 inh conf inactive
COc1cc(C2Nc3ccc4ncccc4c3C3=C2C(=O)CC(C)(C)C3)cc(OC)c1O (stereo not drawn)	none
C=CCn1c(SCC(=O)Nc2sccc2C(N)=O)nc2ccc(Cl)cc2c1=O	none
CC(C)c1ccc(/C=C(\c2nc3ccccc3[nH]2)S(=O)(=O)c2ccccc2)cc1	SRC2 inh 53.0, NR2F2 inh 40.3, SRC3 inh 73.5 | VP16 Luc counter 30.7 | NR2F2 inh conf inactive
COc1ccc(-c2nnc(SCC(=O)N3c4ccccc4Sc4ccccc43)o2)cc1	none
COc1ccc(CC2(CO)CCN(Cc3cnn(-c4ccccc4)c3)CC2)cc1	none
C=CCNC(=O)N1CCc2[nH]c3ccc(F)cc3c2C1	none
C=C1C(=O)C23C(O)C1CCC2C12CCCC(C)(COC(C)=O)C1C(O)C3(O)OC2 (stereo not drawn)	NR2F2 inh 48.3, LRH-1 inv ag 76.8, SRC3 inh 74.2, SRC1 inh 76.7 | VP16 Luc counter 76.8 | NR2F2 inh conf 51.9
C=C(C)CC1(NC(C)c2ccccc2)CCCCC1 (stereo not drawn)	NR2F2 inh 40.7 | VP16 Luc counter inactive | NR2F2 inh conf inactive
COCCNc1cc(N)c([N+](=O)[O-])cc1[N+](=O)[O-]	none
COc1cccc(CN2C(=O)C(C)N(C(=O)c3ccccc3)c3ccccc32)c1 (stereo not drawn)	NR2F2 inh 53.5 | VP16 Luc counter inactive | NR2F2 inh conf inactive
Cn1c(=O)cc(OCCCC(=O)Nc2cc(-c3ccncc3)ccn2)c2ccccc21	NR2F2 inh 46.3 (no result: GalR3 antagonist, SRC2 inh, LRH-1 inv ag, SRC3 inh, SRC1 inh) | VP16 Luc counter 23.4 | NR2F2 inh conf 39.5
CCOC(=O)N1CCN(C(=O)C2CCN(C(=O)c3cc(OC)cc(OC)c3)CC2)CC1	none
O=C(Nc1ccc(Cc2ccncc2)cc1)C1CCC(N2C(=O)C3C4C=CC(C4)C3C2=O)CC1 (stereo not drawn)	NR2F2 inh 38.1 | VP16 Luc counter inactive | NR2F2 inh conf inactive
CCOc1cc2c(cc1/C=C(/C#N)c1ccc(C(=O)O)cc1)OCO2	none
O=S(=O)(/C(=C/c1ccc(C(F)(F)F)cc1)c1nc2ccccc2[nH]1)c1ccccc1	NR2F2 inh 48.9 | VP16 Luc counter 66.7 | NR2F2 inh conf 62.3
O=[N+]([O-])c1ccc(N2CCN(c3ccc([N+](=O)[O-])cc3CO)CC2)c(CO)c1	NR2F2 inh 60.3 | VP16 Luc counter inactive | NR2F2 inh conf inactive
CC(C)C(=O)N1CCN(c2nc3ccc(Cl)cc3s2)CC1	none
CN(CC1CCCO1)S(=O)(=O)c1ccc(C(=O)Nc2ccc3c(c2)OCO3)cc1 (stereo not drawn)	none
CCOC(=O)N1CCN(C(=O)Cc2cccc3ccccc23)CC1	none
COc1ccc(C2CCC3(CCC(=O)N3CCOC(=O)NCc3ccc(Cl)cc3)CC2)cc1 (stereo not drawn)	NR2F2 inh 40.1 (no result: GalR3 antagonist, LRH-1 inv ag, SRC3 inh, SRC1 inh) | VP16 Luc counter inactive | NR2F2 inh conf inactive
COc1cccc(CN(C)C(=O)c2cc(COc3c(F)cccc3F)on2)c1	none
COC(=O)c1ccc(CSc2nnc(CS(=O)Cc3ccc(Br)cc3)n2-c2ccccc2)cc1 (stereo not drawn)	NR2F2 inh 39.3 | VP16 Luc counter inactive | NR2F2 inh conf inactive
Cn1nnnc1NN=Cc1ccccc1	none
O=C(c1ccccc1F)N1CCN(S(=O)(=O)c2ccc3c(c2)OCCO3)CC1	NR2F2 inh 42.5 | VP16 Luc counter inactive | NR2F2 inh conf inactive
CN(C)c1ccc(C2Nc3ccccc3C(=O)N2CCCN2CCOCC2)cc1 (stereo not drawn)	NR2F2 inh 46.9 | VP16 Luc counter inactive | NR2F2 inh conf inactive
CC(C)(C)c1ccc(C(=O)Nc2ccc([N+](=O)[O-])cn2)cc1	none
COc1ccc(C(=O)NCc2ccccc2)cc1S(=O)(=O)N1CCCc2ccccc21	none
Cc1ccc(CS(=O)(=O)c2cn(CC(=O)Nc3ccon3)c3ccccc23)cc1	none
CN1/C(=C/c2cccc[n+]2C)Sc2ccccc21	NR2F2 inh 53.1 | VP16 Luc counter inactive | NR2F2 inh conf 47.7
Cc1ccc(CNC(=O)CSc2ccc(-c3ccco3)nn2)cc1	none
C=CCNc1nc(-c2sc(NC(=O)C(C)(C)C)nc2C)c(-n2cc(-c3ccccc3)nn2)s1	NR2F2 inh 38.3 (no result: SRC3 inh, SRC1 inh) | VP16 Luc counter inactive | NR2F2 inh conf inactive
CN(CC1CCCO1)S(=O)(=O)c1ccc(C(=O)Nc2nc3cc4c(cc3s2)OCO4)cc1 (stereo not drawn)	NR2F2 inh 38.5 (no result: GalR3 antagonist) | VP16 Luc counter inactive | NR2F2 inh conf 78.4
O=S(Cc1ccc(Br)cc1)Cc1nnc(SCc2ccc(Br)cc2)n1-c1ccccc1 (stereo not drawn)	NR2F2 inh 43.7 | VP16 Luc counter inactive | NR2F2 inh conf inactive
C=CCn1c(SCC(=O)Nc2sccc2C(N)=O)nc2sc(CC)cc2c1=O	NR2F2 inh 41.6 | VP16 Luc counter inactive | NR2F2 inh conf inactive
O=C(COC(=O)/C=C/c1ccco1)NCc1ccccc1Cl	none
COC(=O)c1cnn(-c2ccc(F)cc2F)c1/C=N/NC(=S)Nc1ccccc1	NR2F2 inh 48.0 (no result: GalR3 antagonist, SRC2 inh, LRH-1 inv ag, SRC3 inh, SRC1 inh) | VP16 Luc counter inactive | NR2F2 inh conf inactive
CCN(CC)C1=CC(=[N+]2CCCC2)CC(C)(C)C1	none
CCOc1ccc2nc(NC(=O)CN3C(=O)NC4(CCCC4)C3=O)sc2c1	none
